Measured values as given in PubChem BioAssay AID1861 (The Scripps Research Institute Molecular Screening Center, 2009).
Where “and” joins values, the source holds several entries; their conditions need not be identical. Identical values can stand only once. The campaign covered roughly 290,000 compounds. About 3,100 (1.1%) were called active. No stated cut-off is given here; in the data, active means inhibition above about 16% (passing the limit was not always enough); inactive means the rest. Many of the other results were omitted from the sample, so actives are more common in it than they were. Where a structure was tested more than once in an assay, its records may differ in their call. Where a SMILES comes first, the peptide text is derived from it. [ ]: non-standard residue; d: D form. The star is where a group is joined. ξ: configuration not given here. Cbz = O=C(OCc1ccccc1)*; ξL = CC(C)CC(N)C(=O)O; ξP = O=C(O)C1CCCN1

target: Neuropeptides B/W receptor type 1 (Homo sapiens) (UniProt P48145); test: GPR7 receptor antagonists, primary screen, cell-based, fluorescence, single concentration (AID 1861); settings: GPR7-expressing cells, fluorescence antagonist assay; at 4.4 µM; stronger effect = higher value;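 further: cells stimulated with the agonist NPW; 0% = agonist with vehicle and 100% = vehicle without agonist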
Sequence (P48145 whole entry, looked up): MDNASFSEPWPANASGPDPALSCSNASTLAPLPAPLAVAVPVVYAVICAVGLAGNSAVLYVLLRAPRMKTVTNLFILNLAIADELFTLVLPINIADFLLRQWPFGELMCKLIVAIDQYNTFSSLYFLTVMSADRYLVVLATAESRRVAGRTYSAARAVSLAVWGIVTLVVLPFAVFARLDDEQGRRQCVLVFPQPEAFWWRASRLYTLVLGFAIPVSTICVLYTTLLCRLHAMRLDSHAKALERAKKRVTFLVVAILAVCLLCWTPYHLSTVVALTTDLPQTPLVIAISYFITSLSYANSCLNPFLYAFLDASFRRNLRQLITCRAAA

inhibition, 16.2% (inactive) and 28.1% (active):
Cc1ccc(C(=O)C[n+]2cc(-c3ccccc3)n3c2CCCCC3)cc1

inhibition, active:
CCCOc1ccccc1C1CC(=O)Nc2cc3c(cc21)OCO3 (stereo not given) 23.7%
O=C(OC1CCOC1=O)c1ccc(-c2nc3ccccc3s2)s1 (stereo not given) 13.3%
CCOc1ccc(C(=O)NC(=S)Nc2ccc(N3CCOCC3)c(Cl)c2)cc1[N+](=O)[O-] 21%
CCN1/C(=C/c2ccc3ccc(C)cc3[n+]2CC)Sc2ccccc21 38.4%
Cc1ccccc1Nc1nnc(SCC(=O)c2cc3ccccc3o2)s1 28%
CCCC(=O)Nc1nc2ccc(NC(=O)c3c(F)c(F)c(OC)c(F)c3F)cc2s1 36.2%
Cc1cccc(CS(=O)(=O)c2ncc(Cl)c(C(=O)Nc3ccc(F)cc3)n2)c1 39.8%
Cc1cc(OCc2ccc(C(=O)Nc3ccc(C(=O)O)cc3)o2)ccc1Cl 38%
CN(C)S(=O)(=O)N1CCC(Oc2cccc(C(=O)NCCCC3CCCC3)c2)CC1 34.4%
Cc1ccc(NC2=C(Cl)C(=O)OC2OC(=O)c2ccccc2C)cc1 (stereo not given) 36.4%
O=C(NCCCN1CCN(c2ccc(F)cc2)CC1)Nc1ccc([N+](=O)[O-])cc1 25.5%
Cc1ccc(O)c(NC(=S)NC(=O)COc2ccc(Br)cc2)c1 89.1%
COc1cc(OC)c(-n2cc(-c3ccc(Cl)cc3)[nH]c2=O)cc1Cl 64.5%
O=C(NCCNc1ccc([N+](=O)[O-])cc1Cl)c1ccccc1F 33.5%
CCc1ccc2nc(N(CCCN(C)C)C(=O)c3ccc4c(c3)OCCO4)sc2c1 22.4%

inhibition, inactive:
CCNc1c(NS(=O)(=O)c2ccc(C3CCCCC3)cc2)c(=O)oc2ccccc12 12.2%
O=S(=O)(Nc1ccccn1)c1ccc(Oc2ccccc2)cc1 -3.88%
O=C(NCc1ccco1)C(c1ccncc1)N(C(=O)Cn1nnc2ccccc21)c1ccccc1 (stereo not given) -15.7%
COc1ccc(S(=O)(=O)n2cnc3ccccc32)c(C)c1 -5.76%
CC(C)c1nnc(NC(=O)COC(=O)/C=C/c2ccc([N+](=O)[O-])cc2)s1 -6.73%
Cc1ccc(CN2CCNC(=O)C2CC(=O)NCc2csc(C(C)C)n2)cc1 (stereo not given) 7.42%
C=CCn1c(CNS(=O)(=O)c2ccc(Br)cc2)nnc1SC -2.9%
COc1ccc(N(CC(=O)NCc2ccc(F)cc2)C(=O)CCC(=O)Nc2nccs2)cc1 1.89%
Nc1cccc2c1C(=O)N(Cc1nnc(-c3ccccc3Br)o1)C2=O -16%
CCN1C(=NCc2ccc(OC)cc2)N[C@@H](CCc2ccccc2)[C@H](C(=O)NCc2ccc(OC)cc2)[C@H]1C 14%
COc1ccc2[nH]c(=O)c(C3c4cc(OC)c(OC)cc4CCN3C(=O)c3ccco3)cc2c1 (stereo not given) -13.4%
COc1ccccc1N1CCN(c2ccc([N+](=O)[O-])nc2)CC1 -2.36%
CC(=O)Nc1cccc(Nc2nc(-c3cccs3)nc3ccccc23)c1 -8.63%
Cc1occc(=O)c1OCc1c(Cl)cccc1Cl -7.63%
CCOc1ccc2nc(N(CCN(C)C)C(=O)c3ccc4ccccc4c3)sc2c1 3%
CN(C(=O)c1cccc(OC2CCN(S(=O)(=O)N(C)C)CC2)c1)C1CCOC1 (stereo not given) -0.89%
CCC(=O)NC(Nc1nc2ccc(C)cc2s1)(C(=O)OC)C(F)(F)F (stereo not given) -6.22%
O=C1c2ccccc2C(=O)N1CCC(c1ccccc1)c1ccco1 (stereo not given) -19.2%
OC(CN1C2=NCCCN2c2ccccc21)c1ccc(Br)cc1 (stereo not given) 13.8%
COc1cc(OC)cc(C(=O)Nc2ccc(S(=O)(=O)Nc3cc(C)on3)cc2)c1 -3.8%
O=C(NCc1ccccc1Cl)C1CCN(S(=O)(=O)c2cccc3nonc23)CC1 -5.03%
CC(=O)NNC(=O)c1csc(Cc2c(Cl)sc3ccc(Cl)cc23)n1 0.26%
Cc1nonc1C1CCCN1C(=O)c1cc(COc2cccc(C(F)(F)F)c2)on1 (stereo not given) -2.6%
C=CCn1c(CNC(=O)c2ccco2)nnc1SCC(=O)c1ccc(OC)cc1 -0.25%
Oc1ccccc1-c1cc(-c2ccc(Cl)cc2)n[nH]1 -4.03%
CC(=O)NCCC(=O)Nc1cc(S(=O)(=O)N2CCCCC2)ccc1Oc1cccc(C)c1 9.48%
O=C(NCCS(=O)(=O)c1ccc(Br)cc1)c1ccccc1Cl 1.64%
O=C(NC(=S)NC1CCCCC1)c1ccc(Cl)cc1 -18.6%
O=C(Nc1nc2ccc([N+](=O)[O-])cc2s1)c1ccc(S(=O)(=O)N2CCCc3ccccc32)cc1 -16.1%
COC(=O)c1c(NC(=O)c2ccc(S(=O)(=O)N3CCOCC3)cc2)sc2c1CCN(C(C)C)C2 -0.58%
Cc1ccc(NC(=O)CSc2nc(CSc3ccc(C)cc3)cc(=O)[nH]2)cc1 -13.7%
COCc1ccc(C(=O)NC2CC(C)(C)Cc3c2cnn3-c2ccc(C)cc2)o1 (stereo not given) -0.16%
CN1CCN(CCNC(=O)Nc2ccc([N+](=O)[O-])cc2)CC1 1.21%
O=C(NCCc1ccccn1)c1cccnc1Oc1ccc(Cl)cc1 -10.8%
N#Cc1ccccc1NC(=O)c1ccc2c(c1)OCO2 -3.22%
COc1ccc(C(=O)N2CCCC(C(=O)c3ccccc3OC)C2)cc1OC (stereo not given) -2.49%
CC(=O)Nc1ccc(CN2CCC(Oc3ccc(C(=O)N4CCCC4)cc3)CC2)cc1 -2.18%
O.O.O.O=S(=O)([O-])OC[C@H]1O[C@@H](O[C@]2(COS(=O)(=O)[O-])O[C@H](OS(=O)(=O)[O-])[C@@H](OS(=O)(=O)[O-])[C@@H]2OS(=O)(=O)[O-])[C@H](OS(=O)(=O)[O-])[C@@H](OS(=O)(=O)[O-])[C@@H]1OS(=O)(=O)[O-].[Al] -11%
CC1=C/C(=N\OS(=O)(=O)c2ccccc2)C=CC1=O -2.03%
Cc1ccc(CN2CCN(Cc3cn(C)nc3-c3ccccc3)CC2CCO)o1 (stereo not given) -17.8%
Cc1ccc(N2CCN(c3ccc([N+](=O)[O-])cn3)CC2)c(C)c1 15.6%
Cc1ccc(C(=O)NC(=S)Nc2ccccc2C)cc1 -4.66%
CN(Cc1c(F)cccc1Cl)S(=O)(=O)c1cccs1 -1.36%
O=C(COC(=O)c1ccc(F)cc1)Nc1nc2ccc([N+](=O)[O-])cc2s1 -8.84%
Brc1c(CSc2nncc3ccccc23)nc2ccccn12 -2.42%
CN1C/C(=C/c2cccs2)C(=O)/C(=C\c2cccs2)C1 -7.39%
CC(C)(C)C(=O)CN1C2=NCCN2c2ccccc21 -10.1%
CC(C)NC(=S)N1CCN(C(c2ccccc2)c2ccccc2)CC1 -13.9%
Fc1ccc2[nH]c3c(N4CCSCC4)ncnc3c2c1 -5.82%
O=C(/C=C/c1cccs1)c1cc(Cl)ccc1OC(=O)N1CCOCC1 -2.52%
CCN1CCN(CCNC(=O)c2ccc(/C=C3/Sc4ccccc4N(Cc4cccc(C)c4)C3=O)cc2)CC1 3.05%
COc1ccc(C(=O)NC(C)c2nccs2)cc1OC1CCN(C(C)C)CC1 (stereo not given) -9.73%
S=C(NCCCc1ccccc1)Nc1ccc(Br)cc1 -16.1%
O=C(CN1C(=O)S/C(=C\c2ccccc2F)C1=O)NCCCn1ccnc1 -12%
COc1ccc(CC(=O)NC(C)CCc2ccccc2)cc1 (stereo not given) -6.45%
O=C(O)c1ccc(NC(=O)c2ccc(COc3ccc(Cl)cc3)o2)cc1 15.6%
CN(c1ccccc1)S(=O)(=O)c1ccc(NC(=O)COc2ccccc2)cc1 1.02%
CCOc1cc(/C=C/c2nc3ccccc3c(=O)[nH]2)cc(Br)c1OC 19%
CC1CCCCN1CC(=O)NCc1ccc2c(c1)OCO2 (stereo not given) -3.99%
COCCn1cnc2c1c(=O)n(CC(=O)NN)c(=O)n2Cc1ccccc1 -7.23%
COCCn1nnnc1C(c1cc2ccc(OC)cc2[nH]c1=O)N1CCc2ccccc2C1 (stereo not given) 17.6%
CC(Sc1nnc(COc2ccccc2)n1-c1ccccc1)C(=O)O (stereo not given) 11%
COc1ccc2c(CC(=O)OCC(=O)NC(N)=O)coc2c1 -8.77%
CC(C)CC(NC(=O)C1CCCN1C(=O)[C@@H](C)NC(=O)OCc1ccccc1)C(=O)NCC(N)=O (stereo not given in full) (Cbz-[dA][ξP][ξL]G-NH2) 2.31%
COc1cc(C(C(=O)NC2CCCC2)N(Cc2ccccc2)C(=O)c2snc(C(N)=O)c2N)ccc1O (stereo not given) -10.6%
Cc1c(CN2CCC(n3nccc3NC(=O)CCc3ccccc3)CC2)cnn1C 0.34%
Cc1cccc(N(C(=O)c2sc(C)nc2C)C(C(=O)NCC2CCCO2)c2ccccc2)c1 (stereo not given) -10.3%
Cc1cc(=O)oc2c(C)c(OCC(=O)NCCc3ccc(S(N)(=O)=O)cc3)ccc12 9.11%
Cc1ccc2nc3n(c(=O)c2c1)CCC3 -5.32%
COc1ccc(S(=O)(=O)Nc2ccc(S(=O)(=O)N3CCCCC3)cc2)cc1OC -7.42%
N#Cc1c(Cl)nc(-c2cccnc2)nc1-c1ccccc1 4.22%
Cc1ccc(S(=O)(=O)NCC2CCC(C(=O)N3CCOCC3)CC2)cc1 (stereo not given) -4.78%
COC(=O)c1ccc(NC(=O)c2ccccc2NS(=O)(=O)c2ccccc2)cc1 17.3%
Clc1ccc(-c2cc(-c3ccccn3)on2)c(Cl)c1 -1.76%
